Hit rate of the full screen: of about 37,000 compounds, about 2,800 (7.6%) were called active. About 1% were inconclusive and are not listed. This is one part of a sample in which actives are shown more often than they occur. Cut-off read from the data, not from the text of the source: active = inhibition above about 80%; inconclusive = no clear call, values can overlap the other calls; inactive = below that.

The nature of this experiment: NOMO-1 AML cell viability reduction, primary screen, STK33 inhibitor project, CellTiter-Glo luminescence (AID 2330). The conditions noted are these: NOMO-1 AML viability, 72 h, stronger effect = higher value, concentration not given here. On the technique in general: Cellular ATP, detected with luciferase, serves as a proxy for viable cell number.
One may read the inhibition as the relative decrease from the control value, in per cent. Regarding `COc1ccc(NC(=O)N(C)C[C@@H]2OCCCC[C@@H](C)Oc3ccc(NC(=O)NC4CCCCC4)cc3C(=O)N([C@H](C)CO)C[C@@H]2C)cc1`, the inhibition was -2.15% (inactive).

In the case of `C[C@@H]1CN([C@@H](C)CO)C(=O)c2cccc(NC(=O)c3ccncc3)c2O[C@@H]1CN(C)CC1CC1`, the inhibition was 4.97% (inactive).

Take `COc1ccc(NC(=O)Nc2nn(Cc3ccc(Cl)cc3Cl)cc2Br)cc1OC`: the inhibition was 39.9% (inactive).

For `O=C(CC(C(=O)O)N1CCNCC1)Nc1cccc(Cl)c1` (centres undefined), the inhibition was 9.13% (inactive).

Turning to `Cc1ccc(S(=O)(=O)N(C)C[C@@H]2Oc3ccc(NC(=O)Cn4cnnn4)cc3CC(=O)N([C@H](C)CO)C[C@H]2C)cc1`, the inhibition is -11.1% (inactive).

Regarding `N#Cc1c(NC(=O)CCn2cnc3ccccc3c2=O)sc2c1CCCC2`, the inhibition was 27.7% (inactive).

In the case of `O=c1cc(CSc2nnnn2-c2ccccc2)[nH]c(=S)[nH]1`, the inhibition was 33.9% (inactive).

Turning to `CCn1c(SCC(=O)O)nnc1-c1ccc(OC)cc1`, the inhibition was -32.5% (inactive).

Regarding `C[C@H](CO)N1C[C@H](C)[C@H](CN(C)C(=O)NC2CCCCC2)Oc2ccc(NC(=O)c3ccncc3)cc2CC1=O`, the inhibition was -3.17% (inactive).

With `Oc1cc2c(cc1O)CN(C(=S)NCCc1ccc(Cl)cc1)CCC2`, the inhibition was 96.6% (active).

Take `Cc1ccc(Cn2c(NCc3nc4ccccc4n3C)nc3ccccc32)cc1`: the inhibition is 7.82% (inactive).

On to `Nc1nnc(SCC(=O)Nc2ccc(F)c(Cl)c2)s1`, for which the inhibition is 10% (inactive).

As to `Cc1noc(C)c1NC(=O)Nc1ccc2c(c1)CC(=O)N([C@@H](C)CO)C[C@@H](C)[C@@H](CN(C)Cc1ccc(Cl)c(Cl)c1)O2`, the inhibition is 58.1% (inactive).

`CCOc1cc(S(=O)(=O)NC2CC(C)(C)NC(C)(C)C2)ccc1F`: the inhibition was -9.77% (inactive).

For `C[C@H]1CN([C@@H](C)CO)C(=O)c2cccc(NC(=O)CCCCCC(=O)Nc3ccccc3N)c2O[C@@H]1CN(C)CC1CCCCC1`, the inhibition was 139% (active).

`O=C(c1cc2ccccc2oc1=O)N(Cc1ccc(F)cc1)Cc1ccco1`: the inhibition is -0.0617% (inactive).

As to `CCC/C=C/C=C/C1CC(O)C(O)C1C(=O)O` (centres undefined), the inhibition was 4.09% (inactive).

`COC(=O)c1ccccc1NC(=O)CN(c1ccc2c(c1)OCCO2)S(C)(=O)=O`: the inhibition was -1.24% (inactive).

For the compound `COC(=O)c1ccccc1NC(=O)CNS(=O)(=O)c1cc(Cl)ccc1Cl`, the inhibition is -6.45% (inactive).

These data come from PubChem BioAssay AID2330 (Broad Institute, 2010).
